Legend:
Experiment in all cases: PBM binding z-score (relative to random genomic background probes); higher = stronger binding; sequences stand for … in GC…GCGATTGACAGCGTAGAATGAAGG
[1] = system: FXR:RXRa (NR concentration 270 nM, RXRa partner concentration 90 nM)
Procedure, shortened: (§1)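 Ligand-free nuclear receptor dimers were bound for 1 h to custom Agilent 4×180K protein-binding microarrays. Detection used antibodies against each partner (one per run). Binding z-scores rest on regression-normalized fluorescence, with random background probes as the reference.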

[2] = system: LXRa:RXRa (NR concentration 270 nM, RXRa partner concentration 90 nM)
Procedure, shortened: as §1

[3] = system: LXRa homodimer (NR concentration 270 nM)
Procedure, shortened: as §1

[4] = system: LXRb:RXRa (NR concentration 270 nM, RXRa partner concentration 90 nM)
Procedure, shortened: as §1

[5] = system: LXRb homodimer (NR concentration 270 nM)
Procedure, shortened: as §1

[6] = system: PPARa:RXRa (NR concentration 270 nM, RXRa partner concentration 90 nM)
Procedure, shortened: as §1

[7] = system: PPARg:RXRa (NR concentration 180 nM, RXRa partner concentration 90 nM)
Procedure, shortened: as §1

[8] = system: PPARg:RXRa 270nM:90nM, anti-RXR (NR concentration 270 nM, RXRa partner concentration 90 nM)
Procedure, shortened: as §1

[9] = system: PPARg:RXRa 30nM:10nM, anti-RXR (NR concentration 30 nM, RXRa partner concentration 10 nM)
Procedure, shortened: as §1

[10] = system: PPARg:RXRa 90nM:30nM, anti-RXR (NR concentration 90 nM, RXRa partner concentration 30 nM)
Procedure, shortened: as §1

[11] = system: PPARg:RXRa DBDmut IVT, anti-RXR (DBD mutation: RXRa K156A/R161A, NR concentration 270 nM, RXRa partner concentration 90 nM)
Procedure, shortened: as §1

[12] = system: PPARg:RXRa IVT, anti-PPARg (NR concentration 270 nM, RXRa partner concentration 90 nM)
Procedure, shortened: as §1

[13] = system: PPARg DBDmut:RXRa IVT, anti-PPARg (DBD mutation: PPARg1 K132A/R137A, NR concentration 270 nM, RXRa partner concentration 90 nM)
Procedure, shortened: as §1

[14] = system: PPARg DBDmut IVT, anti-PPARg (DBD mutation: PPARg1 K132A/R137A, NR concentration 270 nM)
Procedure, shortened: as §1

[15] = system: PPARg homodimer (NR concentration 180 nM)
Procedure, shortened: as §1

[16] = system: PXR:RXRa (NR concentration 270 nM, RXRa partner concentration 90 nM)
Procedure, shortened: as §1

[17] = system: PXR homodimer (NR concentration 270 nM)
Procedure, shortened: as §1

[18] = system: RARa:RXR (NR concentration 270 nM, RXRa partner concentration 90 nM)
Procedure, shortened: as §1

[19] = system: RARa homodimer (NR concentration 270 nM)
Procedure, shortened: as §1

[20] = system: RARb:RXRa (NR concentration 270 nM, RXRa partner concentration 90 nM)
Procedure, shortened: as §1

Row | Sequence | PBM binding z-score [1] | PBM binding z-score [2] | PBM binding z-score [3] | PBM binding z-score [4] | PBM binding z-score [5] | PBM binding z-score [6] | PBM binding z-score [7] | PBM binding z-score [8] | PBM binding z-score [9] | PBM binding z-score [10] | PBM binding z-score [11] | PBM binding z-score [12] | PBM binding z-score [13] | PBM binding z-score [14] | PBM binding z-score [15] | PBM binding z-score [16] | PBM binding z-score [17] | PBM binding z-score [18] | PBM binding z-score [19] | PBM binding z-score [20]
1 | CAAACTAGGTCACGAAATGTCAAAGTCGAATGAC | 4.45 | 5.4 | 1.06 | 3.49 | 0.702 | 5.42 | 9.32 | 7.56 | 6.2 | 7.61 | 8.65 | 9.32 | 6.88 | 5.58 | 3.3 | 2.74 | 0.475 | 3.64 | 1.83 | 4.39
2 | CCTATTAGTTGACCATTAGGGCAACCGAAGCTCG | 0.493 | 0.0846 | 0.475 | 0.224 | 0.396 | 0.454 | 0.203 | 0.612 | 0.0251 | 0.278 | 1.18 | 1.3 | -0.00387 | 0.76 | 1.65 | 0.111 | 0.563 | 0.412 | 1.35 | 1.04
3 | ATCTCTAGGTAACAAGTTCAGTGCAAGAGAGGAC | 0.558 | 0.749 | 0.739 | 0.611 | 0.89 | 1.5 | 1.32 | 1.86 | 0.692 | 1.45 | 3.44 | 2.92 | 1.24 | 1.13 | 1.36 | 1.87 | 2.67 | 0.985 | 1.05 | 1.69
4 | CAAACTAGGTCACCGGAAGGTCAAACTCCGCATG | 6.33 | 6.34 | 6.11 | 5.67 | 1.82 | 6.19 | 9.8 | 7.8 | 6.23 | 7.86 | 8.32 | 8.83 | 5.1 | 4.65 | 8.25 | 6.17 | 2.46 | 7.35 | 2.71 | 5.14
5 | CCTTACGGGTCACGCGGTTATAGCACGACGAGCG | 6.26 | 4.51 | 0.11 | 3.64 | 0.0354 | 5.65 | 6.07 | 6.24 | 2.58 | 4.96 | 4.11 | 4.96 | 0.683 | 0.817 | 1.05 | 3.53 | -0.0866 | 4.59 | 0.82 | 4.33
6 | GCTTACGGGTCAAAGCTTATAGCATGAATAGAAT | 6.25 | 3.79 | -0.13 | 3.78 | 0.156 | 5.7 | 4.76 | 5.32 | 2.66 | 4.08 | 4.24 | 3.92 | 0.68 | 0.139 | 1.56 | 2.98 | -0.218 | 4.44 | -0.0595 | 3.83
7 | ACTTACGGGTCAACGAGGTTATAGGACGCGTATA | 5.95 | 5.07 | 0.89 | 4.43 | 0.538 | 5.78 | 5.7 | 5.53 | 2.04 | 4.25 | 3.03 | 4.18 | 1.47 | 0.791 | 2 | 5.08 | 2.36 | 5 | 1.18 | 4.41
8 | ACTAGCAGGCCAATTTTGGGTCACTCAAACAAAG | 0.105 | 0.0624 | 0.139 | 0.747 | -0.68 | 1.8 | 0.396 | 0.508 | -0.304 | -0.0238 | 1.13 | 1.84 | 0.126 | -0.427 | 0.323 | 0.759 | -0.305 | 1.38 | -0.793 | 1.45
9 | TCTGCTAGGTCAGTTGGTCAGCTACCGAGCTGCC | 0.866 | 0.506 | -0.683 | -0.00907 | -0.0816 | 1.21 | 0.156 | 1.79 | 1.19 | 1.29 | 2.75 | 3.45 | 0.596 | 0.667 | -0.139 | 0.0735 | -0.891 | 0.438 | -0.931 | 3.14
10 | AGAACGAGGGCACGCTGAGTTTATAGCAGAGTAG | 0.87 | 1.08 | -0.437 | 0.283 | -1.07 | 2.21 | 2.19 | 1.98 | 0.505 | 1.43 | 4.28 | 3.85 | 1.13 | 0.317 | 0.761 | 3.96 | 2.87 | 1.28 | -0.418 | 2.63
11 | GCAGACAGGTGAAAGGCAGGTAACTCAGGGTGGC | 0.0647 | 0.0817 | -0.103 | -0.00398 | -0.276 | 0.899 | 0.826 | 0.901 | -0.278 | 0.391 | 0.331 | 0.821 | -0.179 | -1.25 | 0.447 | -0.081 | -0.0558 | 0.332 | 0.233 | 0.812
12 | CCTAGTTGTTCAAGGTCACACACGCTATAGGTAC | 4.9 | 4.93 | 4.85 | 4.17 | 1.95 | 4.26 | 2.64 | 3.12 | 1.55 | 2.55 | 1.86 | 2.8 | 2.46 | 1.22 | 4.99 | 4.73 | 3.83 | 5 | 4.94 | 4.12
13 | ATATGTAGGTAAGCTGGGGTCATTCAGACTAGGC | 4.33 | 4.31 | 1.73 | 4.3 | 1.58 | 4.98 | 4.31 | 4.65 | 2 | 3.77 | 6.08 | 5.46 | 1.69 | 1.13 | 1.48 | 6.07 | 3.4 | 5.45 | 0.719 | 2.67
14 | TCTATTAGTTAAAGGGCAACCGACGAGTCCGTTT | 0.559 | 1.45 | 0.826 | 1.12 | 0.427 | 1.87 | 1.12 | 3.36 | 3.9 | 3.45 | 2.36 | 0.552 | 0.374 | 1.04 | 1.7 | 1.32 | 0.941 | 1.18 | 1.13 | 2.47

Source: the supplement of paper PMC6555819
